# According to PubChem BioAssay (NCATS):
# “And” between values parts separate entries of the source, which are not always exact repeats. Equal entries are not always repeated. Inconclusive results are not listed. The source made the active and inactive calls. Unless noted, calls follow the shape of the dose curve; as a rule, active = well fitted curve in the direction sought with a large enough effect; inconclusive = small, poorly fitted or top-dose-only effect, or another doubt; inactive = no such curve, though single readings can be large; an effect the other way counts as inactive or inconclusive.
# Tests used:
# [1] = High Content Imaging Cell-Based qHTS for Inhibitors of the mTORC1 Signaling Pathway in MEF Cells (AID 2667); also: potency is read from the fitted curve at half-maximal effect
# Method in brief: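 Read-out is the share of phospho-rpS6-positive cells per well, from Hoechst-normalized Alexa-488 Ser235/236 staining imaged on IN Cell. Cells: WT Tsc2-expressing Tsc2-/-, p53-/- MEFs exposed to compound for 24 hrs.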
# [2] = molecular target: DNA polymerase III PolC-type (Bacillus subtilis (strain 168)) (UniProt P13267); assay: qHTS Validation Assay for the Inhibitors of DNA Replication in Gram-Positive Bacteria (AID 485295); also: potency is read from the fitted curve at half-maximal effect
# Method in brief: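 Reconstituted B. subtilis Pol III holoenzyme (PolC, beta clamp, SSB, primase) preincubated with compound, then M13Gori single-stranded circular template with dNTPs/NTPs added; room temperature reaction. Stopped with EDTA/PicoGreen; dsDNA fluorescence read, EDTA as full-inhibition control.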
# [3] = qHTS profiling of the MIPE4 collection as inhibitors of Plasmodium falciparum (DD2) proliferation (Rep 2) (AID 743346; call rule not given here); conditions: P. falciparum Dd2 in erythrocytes, SYBR Green DNA, 72 h; at 28.5 µM (top of the series) unless noted
# Method in brief: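 Parasite DNA was quantified by SYBR Green I fluorescence (ex 485, em 535 nm) after overnight lysis in saponin/Triton buffer at room temperature. Cultures at 0.3% parasitemia and 2.5% hematocrit were first exposed to compound for 72 h at 37 C; signals were normalised to artemisinin (0.29 uM) and vehicle wells.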
# [4] = molecular target: Cytochrome P450 2C9 (Homo sapiens) (UniProt P11712); assay: qHTS Assay for Inhibitors and Substrates of Cytochrome P450 2C9 (AID 883); also: nearly all actives have a fitted effect of over 60% in size; also: potency is read from the fitted curve at half-maximal effect
# Method in brief: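 Signal: luciferase luminescence reporting luciferin produced by CYP2C9. Conditions: 10nM enzyme, Luciferin-H 100uM at KM, 25mM KPO4, 37C, 60 min NADPH-driven reaction. Reference: 57uM sulphaphenazole as 100% inhibition.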
# [5] = molecular target: Endonuclease 4 (Escherichia coli (strain K12)) (UniProt P0A6C1); assay: Counterscreen for APE1 Inhibitors: qHTS Validation Assay for Inhibitors of Endonuclease IV (AID 1708); also: % is scaled to controls: 0 for no effect and ±100 for the full control effect
# Method in brief: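 Conditions: 2 nM enzyme, 50 nM TAMRA/BHQ-2 substrate, pH 7.5 Tris buffer with 2 mM MgCl2, RT. Compound preincubation 15 min; readout three fluorescence reads 60 s apart, third-minus-first.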
# [6] = qHTS for differential inhibitors of proliferation of Plasmodium falciparum line 3D7 (AID 1876); also: potency is read from the fitted curve at half-maximal effect
# [7] = qHTS for differential inhibitors of proliferation of Plasmodium falciparum line D10 (AID 1877);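 also: potency is read from the fitted curve at half-maximal effect; parasites grown with compound for 72 h before DNA staining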
# [8] = qHTS for differential inhibitors of proliferation of Plasmodium falciparum line HB3 (AID 1886); conditions: Potency: Plasmodium falciparum HB3 proliferation inhibition;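 also: potency is read from the fitted curve at half-maximal effect; parasites grown with compound for 72 h before SYBR Green readout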
# [9] = molecular target: DNA repair nuclease/redox regulator APEX1 (Homo sapiens) (UniProt P27695); assay: qHTS Validation Assay for Inhibitors of the Human Apurinic/apyrimidinic Endonuclease 1 (APE1) (AID 1705; also: potency is read from the fitted curve at half-maximal effect)
# Method in brief: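 Fluorogenic double-stranded THF abasic-site substrate (5'-TAMRA/3'-BHQ-2), 50 nM final. Enzyme preincubated with compound 15 min at room temperature, then substrate added. Kinetic fluorescence (ex 525/em 598 nm) read three times at 60 s intervals; activity taken as third-minus-first read difference.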
# [10] = molecular target: Peroxisome proliferator-activated receptor gamma (Homo sapiens) (UniProt P37231); assay: qHTS assay for small molecule antagonists of peroxisome proliferator-activated receptor gamma signaling (AID 588537; active = well fitted inhibition curve with a large enough effect in the signal ratio, with a control signal flat, not every such curve was filed as active; the % refers to the signal ratio;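 also: reporter cells co-stimulated with 50 nM rosiglitazone agonist during compound treatment; % of control where 0% means no effect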)
# Method in brief: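 Fluorescence at 460 and 530 nm (405 nm excitation) reported beta-lactamase cleavage of CCF4 after 2 h room-temperature loading. HEK293 reporter cells in 1% charcoal/dextran-treated FBS had received compound and rosiglitazone for 16 h.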
# [11] = Cytometry Cell-Based qHTS for Inhibitors of the mTORC1 Signaling Pathway in MEF cells (AID 2668); also: potency is read from the fitted curve at half-maximal effect
# Method in brief: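 MEFs (Tsc2-/-, p53-/- stably expressing WT Tsc2) treated 24 h at 37 degree Celsius, fixed, stained with Alexa-488 anti-phospho-rpS6 Ser235/236 and propidium iodide; Acumen laser scanning. Reported as % positive cells, phospho-S6 normalized to PI.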
# [12] = molecular target: Thioredoxin reductase 1, cytoplasmic (Rattus norvegicus) (UniProt O89049); assay: qHTS Assay for Inhibitors of Mammalian Selenoprotein Thioredoxin Reductase 1 (TrxR1) (AID 488773); conditions: Potency: inhibition; also: nearly all actives have a fitted effect of over 40% in size; also: potency is read from the fitted curve at half-maximal effect
# Method in brief: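 Inhibition is scored from the loss of NADPH fluorescence between first and last reads of an 8-min kinetic run. Selenite (400 uM) was the substrate, added after 15 min compound preincubation at room temperature.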
# [13] = molecular target: Peroxisome proliferator-activated receptor delta (Homo sapiens) (UniProt Q03181); assay: qHTS assay for small molecule agonists of peroxisome proliferator-activated receptor delta signaling (AID 588534; calls by dose curve;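 also: 0% = DMSO basal wells and 100% = positive control agonist at 10 µM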)
# Method in brief: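 Agonist-mode qHTS; reporter cells, 5 hrs 37 C pre-incubation; compound titration, 18 hrs 37 C; CCF4 dye, 2 hrs RT; fluorescence read. EC50/efficacy via Hill fit.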
# [14] = molecular target: Thioredoxin reductase 1, cytoplasmic (Rattus norvegicus) (UniProt O89049); assay: qHTS Assay for Substrates of Mammalian Selenoprotein Thioredoxin Reductase 1 (TrxR1) (AID 488772);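 also: 0% is about no effect; a drop in NADPH fluorescence below the no-compound background marks a TrxR1 substrate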
# Method in brief: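 In this dual-purpose format, potential substrates are identified from the first fluorescence read after selenite addition, not from the 8-minute delta. Rat enzyme is preincubated with NADPH and then with compound at ~22 deg C.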
# [15] = Validation screen for small molecules that induce genotoxicity in human embryonic kidney (HEK293T) cells expressing luciferase-tagged ELG1 (AID 493106); also: 0% is about no effect
# Method in brief: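 Cells were dispensed at 2,000 per well, then 23 nL compound or DMSO was pinned in. After 16 hr at 37 °C and 5% CO2, ONE-Glo reagent was added. Luciferase activity was measured following 30 min at room temperature.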
# [16] = Validation screen for small molecules that induce DNA re-replication in MCF 10A normal breast cells (AID 463097); also: potency is read from the fitted curve at half-maximal effect; nearly all actives have a fitted effect of over 60% in size
# Method in brief: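 MCF 10A cells exposed to compound 48 hr at 37 C, 5% CO2, then Hoechst-stained 40 min. Laser-scanning imaging of nuclear DNA content (405 nm ex, 500-530 nm em); re-replication scored as rise in nuclei with elevated fluorescence intensity.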
# [17] = qHTS assay to identify small molecules that stimulate interleukin-8 (IL-8) secretion (AID 651758; active = well fitted activation curve with a large enough effect in the signal ratio; the % refers to the signal ratio; also: 0% is about no effect)
# Method in brief: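 Compounds are added to THP-1 cells (2000 per well) and left 16 hrs at 37 C. A labeled anti-IL-8 antibody pair is then added, and IL-8 secretion is measured by time-resolved FRET after 1-3 hrs at room temperature.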
# [18] = molecular target: Bile acid receptor (Homo sapiens) (UniProt Q96RI1); assay: qHTS assay for small molecule agonists of farnesoid X receptor signaling (AID 588527; calls by dose curve;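 also: 0% = vehicle basal and 100% = reference agonist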); conditions: HEK293T FXR-UAS-bla, beta-lactamase ratio, 16 h; activation: stronger effect = higher value
# Method in brief: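 FXR-UAS-bla HEK293T cells (10% dialyzed FBS) preincubated 5-7 h at 37 C, then compounds at up to 92 uM for 16 h at 37 C. CCF4 beta-lactamase read-out after 2 h RT. Normalized to chenodeoxycholic acid (100 uM) and DMSO; Hill fit gave EC50 and efficacy.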
# [19] = qHTS assay for small molecule antagonists of peroxisome proliferator-activated receptor delta signaling (AID 588535; active = well fitted inhibition curve with a large enough effect in the signal ratio, with a control signal flat, not every such curve was filed as active; the % refers to the signal ratio;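 as to max response: cells co-treated with a PPAR-delta agonist as stimulator during compound exposure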); conditions: HEK293T PPARd-UAS-bla, beta-lactamase FRET ratio, 18 h; 460 nm channel
# Method in brief: (§1)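 Fluorescence from CCF4-loaded GeneBLAzer PPAR-delta-UAS-bla HEK293T cells (2 hrs RT loading) quantified reporter inhibition after an 18 hr, 37 C compound exposure across a titration.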
# [20] = molecular target: Peroxisome proliferator-activated receptor delta (Homo sapiens) (UniProt Q03181); assay: as above
# Method in brief: as §1
# Chain of Thioredoxin reductase 1, cytoplasmic (Rattus norvegicus) (O89049 whole entry, looked up): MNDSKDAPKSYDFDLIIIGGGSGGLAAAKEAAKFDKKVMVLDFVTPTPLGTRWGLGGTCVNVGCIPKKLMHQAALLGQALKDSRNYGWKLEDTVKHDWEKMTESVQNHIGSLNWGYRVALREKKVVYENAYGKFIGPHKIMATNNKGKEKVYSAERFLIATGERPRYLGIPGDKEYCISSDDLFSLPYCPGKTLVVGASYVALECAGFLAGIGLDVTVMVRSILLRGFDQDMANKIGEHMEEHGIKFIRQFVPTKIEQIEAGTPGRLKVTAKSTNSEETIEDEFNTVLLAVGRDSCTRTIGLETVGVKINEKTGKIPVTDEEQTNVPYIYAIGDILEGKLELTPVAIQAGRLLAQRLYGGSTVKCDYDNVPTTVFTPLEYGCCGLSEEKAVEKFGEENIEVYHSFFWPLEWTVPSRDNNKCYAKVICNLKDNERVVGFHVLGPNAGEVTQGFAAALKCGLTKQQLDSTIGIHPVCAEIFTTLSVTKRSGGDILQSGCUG
# Chain of Bile acid receptor (Homo sapiens) (Q96RI1 whole entry, looked up): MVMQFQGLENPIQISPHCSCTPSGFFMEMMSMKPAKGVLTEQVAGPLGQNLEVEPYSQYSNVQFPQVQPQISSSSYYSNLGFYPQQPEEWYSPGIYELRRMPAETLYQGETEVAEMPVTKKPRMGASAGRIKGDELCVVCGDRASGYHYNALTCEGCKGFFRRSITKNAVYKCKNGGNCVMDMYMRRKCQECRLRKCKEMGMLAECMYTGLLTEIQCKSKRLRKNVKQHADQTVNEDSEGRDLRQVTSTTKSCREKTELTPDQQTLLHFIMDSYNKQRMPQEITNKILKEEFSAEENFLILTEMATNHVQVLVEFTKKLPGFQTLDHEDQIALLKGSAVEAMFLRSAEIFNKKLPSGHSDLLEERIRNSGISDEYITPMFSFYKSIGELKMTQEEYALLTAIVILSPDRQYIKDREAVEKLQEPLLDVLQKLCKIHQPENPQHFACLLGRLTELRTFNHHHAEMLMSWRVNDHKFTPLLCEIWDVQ
# Chain of Peroxisome proliferator-activated receptor gamma (Homo sapiens) (P37231 whole entry, looked up): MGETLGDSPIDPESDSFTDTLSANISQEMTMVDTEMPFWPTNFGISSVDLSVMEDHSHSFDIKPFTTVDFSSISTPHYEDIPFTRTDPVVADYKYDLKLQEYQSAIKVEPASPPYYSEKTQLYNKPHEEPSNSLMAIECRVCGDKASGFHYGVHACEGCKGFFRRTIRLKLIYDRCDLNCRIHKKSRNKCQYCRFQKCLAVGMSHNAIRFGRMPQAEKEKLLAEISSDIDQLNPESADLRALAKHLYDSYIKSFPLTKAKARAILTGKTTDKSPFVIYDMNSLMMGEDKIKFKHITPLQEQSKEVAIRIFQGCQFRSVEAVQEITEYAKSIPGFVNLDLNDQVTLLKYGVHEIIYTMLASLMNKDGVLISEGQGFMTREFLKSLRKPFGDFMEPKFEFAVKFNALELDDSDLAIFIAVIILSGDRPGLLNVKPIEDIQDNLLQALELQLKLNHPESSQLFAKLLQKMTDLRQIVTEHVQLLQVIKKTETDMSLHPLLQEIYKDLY
# Chain of Peroxisome proliferator-activated receptor delta (Homo sapiens) (Q03181 whole entry, looked up): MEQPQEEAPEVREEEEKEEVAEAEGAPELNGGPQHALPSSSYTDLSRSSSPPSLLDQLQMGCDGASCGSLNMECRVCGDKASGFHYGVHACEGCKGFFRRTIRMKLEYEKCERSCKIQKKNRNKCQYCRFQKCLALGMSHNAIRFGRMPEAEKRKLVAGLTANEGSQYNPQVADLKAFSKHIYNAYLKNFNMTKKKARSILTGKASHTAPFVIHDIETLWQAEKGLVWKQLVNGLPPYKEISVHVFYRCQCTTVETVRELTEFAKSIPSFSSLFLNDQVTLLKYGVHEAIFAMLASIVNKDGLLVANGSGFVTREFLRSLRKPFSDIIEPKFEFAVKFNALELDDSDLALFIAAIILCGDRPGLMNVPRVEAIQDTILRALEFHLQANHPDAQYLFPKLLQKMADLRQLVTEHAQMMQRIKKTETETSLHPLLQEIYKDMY
# Chain of DNA polymerase III PolC-type (Bacillus subtilis (strain 168)) (P13267 whole entry, looked up): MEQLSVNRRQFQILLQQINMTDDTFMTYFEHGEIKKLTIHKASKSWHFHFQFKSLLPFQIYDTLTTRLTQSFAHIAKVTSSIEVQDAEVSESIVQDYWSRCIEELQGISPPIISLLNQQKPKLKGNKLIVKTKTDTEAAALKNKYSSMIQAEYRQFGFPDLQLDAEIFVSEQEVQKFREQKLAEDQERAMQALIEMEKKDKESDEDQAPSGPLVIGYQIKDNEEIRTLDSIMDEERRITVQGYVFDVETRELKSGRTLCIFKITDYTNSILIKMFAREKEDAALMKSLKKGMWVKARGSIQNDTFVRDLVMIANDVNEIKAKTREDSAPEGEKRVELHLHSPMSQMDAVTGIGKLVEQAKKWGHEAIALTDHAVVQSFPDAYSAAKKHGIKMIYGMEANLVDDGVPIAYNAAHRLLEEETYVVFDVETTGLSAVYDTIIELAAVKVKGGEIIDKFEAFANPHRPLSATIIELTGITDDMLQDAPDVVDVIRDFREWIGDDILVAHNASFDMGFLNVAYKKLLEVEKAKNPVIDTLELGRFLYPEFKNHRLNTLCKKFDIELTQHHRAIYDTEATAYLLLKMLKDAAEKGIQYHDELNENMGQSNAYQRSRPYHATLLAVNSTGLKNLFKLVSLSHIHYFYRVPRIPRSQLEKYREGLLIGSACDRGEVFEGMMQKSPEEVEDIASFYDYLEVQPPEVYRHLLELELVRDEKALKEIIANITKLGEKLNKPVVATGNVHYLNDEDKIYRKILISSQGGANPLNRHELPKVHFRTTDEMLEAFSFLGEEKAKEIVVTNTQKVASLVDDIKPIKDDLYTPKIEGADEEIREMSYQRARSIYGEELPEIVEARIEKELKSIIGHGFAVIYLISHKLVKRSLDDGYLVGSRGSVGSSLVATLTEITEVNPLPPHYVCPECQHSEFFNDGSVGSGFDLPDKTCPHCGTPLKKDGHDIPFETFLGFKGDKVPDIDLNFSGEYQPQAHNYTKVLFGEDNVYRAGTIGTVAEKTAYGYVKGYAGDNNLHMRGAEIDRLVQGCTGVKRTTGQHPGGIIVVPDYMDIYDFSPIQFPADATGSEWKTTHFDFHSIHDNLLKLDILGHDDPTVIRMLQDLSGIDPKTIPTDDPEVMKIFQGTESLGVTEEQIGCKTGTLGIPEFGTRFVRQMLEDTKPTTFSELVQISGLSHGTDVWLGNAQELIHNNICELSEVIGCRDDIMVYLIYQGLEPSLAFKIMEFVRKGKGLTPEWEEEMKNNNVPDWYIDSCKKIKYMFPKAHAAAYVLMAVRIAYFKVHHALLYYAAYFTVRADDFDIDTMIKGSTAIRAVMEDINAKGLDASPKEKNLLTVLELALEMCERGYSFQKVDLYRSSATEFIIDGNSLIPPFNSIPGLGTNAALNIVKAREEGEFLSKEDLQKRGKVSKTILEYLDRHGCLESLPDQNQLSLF
# Chain of Cytochrome P450 2C9 (Homo sapiens) (P11712 whole entry, looked up): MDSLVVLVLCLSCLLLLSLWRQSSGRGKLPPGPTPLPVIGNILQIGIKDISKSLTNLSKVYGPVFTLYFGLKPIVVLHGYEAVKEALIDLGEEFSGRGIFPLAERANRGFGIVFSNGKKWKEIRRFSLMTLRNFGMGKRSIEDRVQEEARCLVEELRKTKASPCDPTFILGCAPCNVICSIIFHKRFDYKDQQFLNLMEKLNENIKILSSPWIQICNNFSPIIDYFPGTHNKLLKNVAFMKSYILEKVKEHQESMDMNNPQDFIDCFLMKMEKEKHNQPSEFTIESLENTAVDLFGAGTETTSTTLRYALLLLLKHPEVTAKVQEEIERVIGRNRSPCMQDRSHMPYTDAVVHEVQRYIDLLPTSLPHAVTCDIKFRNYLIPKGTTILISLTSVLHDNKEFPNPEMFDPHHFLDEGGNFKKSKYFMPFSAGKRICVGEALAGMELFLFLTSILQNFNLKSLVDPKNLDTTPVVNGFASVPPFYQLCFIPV
# Chain of DNA repair nuclease/redox regulator APEX1 (Homo sapiens) (P27695 whole entry, looked up): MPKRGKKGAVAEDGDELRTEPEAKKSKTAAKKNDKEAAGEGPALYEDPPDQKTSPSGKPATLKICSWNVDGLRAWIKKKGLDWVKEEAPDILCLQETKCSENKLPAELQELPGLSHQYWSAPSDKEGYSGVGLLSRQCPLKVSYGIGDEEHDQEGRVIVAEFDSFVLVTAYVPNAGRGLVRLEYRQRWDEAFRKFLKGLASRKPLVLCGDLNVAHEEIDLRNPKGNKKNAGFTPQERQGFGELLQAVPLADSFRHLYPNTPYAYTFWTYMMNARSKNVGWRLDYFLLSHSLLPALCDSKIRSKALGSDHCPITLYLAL
compound,measurement,setting,value
CN1C2CCC1CC(OC(=O)C(CO)c1ccccc1)C2 (stereo not given),Potency,[1],inactive
same,Potency,[2],inactive
same,"parasite growth, % of control (lower = inhibition)",[3],62.2%
O=C1Nc2ccc(I)cc2/C1=C/c1cc(Br)c(O)c(Br)c1,Potency,[4],0.0794 µM (active)
O=C(O)c1ccccc1C(=O)Nc1ccc(-c2ccccc2)cc1,"parasite growth, % of control (lower = inhibition)",[3],82.2%
CC(C)NC[C@H](O)COc1cccc2[nH]ccc12,outcome,[5],inactive
N#C/C(=C\c1ccc(O)c(O)c1)C(=O)NCCCNC(=O)/C(C#N)=C/c1ccc(O)c(O)c1,outcome,[5],inactive
same,Potency,[6],2.24 µM (active)
same,Potency,[7],2.24 µM (active)
same,Potency,[8],2 µM (active)
same,Potency,[2],21.2 µM (active)
NO,Potency,[9],inactive
same,Potency,[6],12.6 µM (active)
CC(C)COC(=O)c1ccccc1C(=O)OCC(C)C,Potency,[10],inactive
CCCCCCCCCC[Si](C)(C)CCC(=O)NC(Cc1ccc(C)cc1)c1ccccc1 (stereo not given),Potency,[6],2.82 µM (active)
same,Potency,[7],3.55 µM (active)
same,Potency,[8],2.82 µM (active)
Oc1ccccc1O,Potency,[9],35.5 µM (active)
same,outcome,[5],inactive
same,Potency,[11],10.4 µM (active)
same,Potency,[12],11.9 µM (active)
same,Potency,[13],inactive
Nc1nc(N)c2nc(CNc3ccc(C(=O)NC(CCC(=O)O)C(=O)O)cc3)cnc2n1 (stereo not given),outcome,[14],inactive
same,outcome,[15],inactive
COc1cc([C@@H]2c3cc4c(cc3[C@H](O)C3COC(=O)[C@@H]32)OCO4)cc(OC)c1OC (stereo not given in full),Potency,[8],15.8 µM (active)
same,Potency,[11],0.0465 µM (active)
same,Potency,[16],0.0355 µM (active)
Oc1ccccc1Cl,Potency,[13],inactive
COC1=CC(=O)OC(CCc2ccc3c(c2)OCO3)C1 (stereo not given),Potency,[10],inactive
same,Potency,[17],inactive
CCOC(=O)c1ccccc1N,activation,[18],-0.579% (inactive)
Nc1nc2ccc(Cl)cc2c2nc(-c3ccco3)nn12,Potency,[4],inactive
same,Potency,[11],5.85 µM (active)
O=c1oc(Cl)c(Cl)c2ccccc12,Potency,[1],18.5 µM (active)
same,Potency,[16],5.01 µM (active)
same,Potency,[12],7.52 µM (active)
c1ccc(Nc2ccc3ccccc3c2)cc1,activation,[18],5.18% (inactive) and -0.414% (inactive)
same,max response,[19],41.7% and -2.21%
same,outcome,[20],inactive
Brc1c(Br)c(Br)c2n[nH]nc2c1Br,outcome,[15],inactive
NC1C=CC=C(C(=O)O)C1 (stereo not given),outcome,[15],inactive
CC(=O)/C=C/c1ccccc1,max response,[19],11.6%
same,outcome,[20],inactive
same,Potency,[17],inactive
c1ccc2c(c1)-c1cccc3cccc-2c13,Potency,[13],inactive
same,max response,[19],27.3%
same,outcome,[20],inactive
same,Potency,[10],inactive
Nc1nc2[nH]c(=O)cnc2c(=O)[nH]1,outcome,[14],inactive
same,Potency,[12],inactive
